Assay [1] is described as follows: ACEA_ER_80hr: ACEA Biosciences xCELLigence Real-Time Cell Analysis on Estrogen Receptor Agonism for Proliferation (AID 2282667; active means hit-call score of the fitted dose curve at least 0.9, where 1 is the maximum). Particulars: T47D proliferation, impedance (xCELLigence), 80 h. The method in brief: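 Real-time impedance growth kinetics of human T-47D breast cells read 80 h after dosing, gain-of-signal fitted relative to DMSO. Compounds: 1:4 serial series, top final concentration 100 uM, n = 2.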

Assay [2] in a line: ATG_CRE_CIS: Attagene CIS-FACTORIAL HepG2 Assay for human cAMP Responsive Element (CRE) binding protein 3 (AID 2282926). As to conditions: HepG2 CRE cis-reporter, Attagene multiplexed mRNA; actives raise or lower the signal. The procedure, abridged:
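Multiplexed transcription-unit reporters transfected into HepG2; 24 h dosing; RT-PCR/capillary electrophoresis fluorescence read-out; bidirectional fit vs DMSO.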

The target in assay [3] is CCAAT/enhancer-binding protein beta (Homo sapiens) (UniProt P17676). Put plainly: ATG_C_EBP_CIS: Attagene CIS-FACTORIAL HepG2 Assay for human CCAAT/Enhancer Binding Protein (C/EBP) beta (AID 2282927). As to conditions: HepG2 Attagene cis-factorial transcription factor reporter; actives raise or lower the signal. The procedure, abridged:
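Endogenous C/EBPb-driven reporter transcripts measured in transfected human HepG2 cells at 24 h via RT-PCR and capillary electrophoresis of labelled fragments. Activity fitted in both directions relative to DMSO baseline.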

Assay [4] can be described thus: ATG_CMV_CIS: Attagene CIS-FACTORIAL HepG2 Assay for human CMV (Internal Marker) (AID 2282928).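 Further: endpoint acts as a background internal control marker rather than a target.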 Particulars: HepG2 CMV promoter reporter, transcription factor profiling; actives raise or lower the signal. The procedure, abridged: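 Cell system: HepG2, transiently transfected multiple reporter units under cis promoters. Exposure: 24 h. Detection: RT-PCR, FAM labeling, HpaI digestion, capillary electrophoresis. Analysis: bidirectional, DMSO baseline.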

A short description of assay [5]: ATG_DR4_LXR_CIS: Attagene CIS-FACTORIAL HepG2 Assay for human Liver X Receptor (LXR), DR4 submotif (AID 2282929). Particulars: HepG2 Attagene DR4 cis-reporter, mRNA transcription; actives raise or lower the signal. The procedure, abridged:
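The endpoint is DR4-element-driven reporter transcripts after 24 h chemical exposure of transfected HepG2 cells. These were measured via RT-PCR and capillary electrophoresis, and gain or loss of signal was fitted relative to DMSO controls.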

In assay [6] the target is Aryl hydrocarbon receptor (Homo sapiens) (UniProt P35869). The experiment in a line: ATG_Ahr_CIS: Attagene CIS-FACTORIAL HepG2 Assay for human Aryl Hydrocarbon Receptor (Ahr) (AID 2282930). As to conditions: HepG2 AhR cis-factorial reporter transcription; actives raise or lower the signal. The procedure, abridged:
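Reporter mRNA levels, quantified by RT-PCR and fluorescent capillary electrophoresis, reflect endogenous AhR transcriptional activity in HepG2 cells carrying transfected cis-promoter reporter constructs. Readout at 24 h post-dose; gain or loss fitted against DMSO baseline.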

A short description of assay [7]: ATG_AP_2_CIS: Attagene CIS-FACTORIAL HepG2 Assay for human Activator Protein 2 (AP-2) (AID 2282932). As to conditions: HepG2 AP-2 cis-reporter, Attagene transcription factor profiling; actives raise or lower the signal. The procedure, abridged:
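Step one: transient transfection of HepG2 with reporter transcription units. Step two: 24 h chemical exposure. Step three: RNA extraction, RT-PCR, labelled fragment analysis by capillary electrophoresis; DMSO serves as baseline.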

Assay [8] has as its target Retinoic acid receptor alpha (Homo sapiens) (UniProt P10276). Put plainly: ATG_DR5_RAR_CIS: Attagene CIS-FACTORIAL HepG2 Assay for human Retinoic Acid Receptor Alpha (RARE), DR5 submotif (AID 2282934). As to conditions: HepG2 Attagene cis-factorial RARE DR5 reporter, mRNA; actives raise or lower the signal. The method in brief: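 Reporter transcripts from a DR5-regulated unit, measured via RT-PCR plus capillary electrophoresis, reflect endogenous RAR activity in transiently transfected human HepG2 liver cells. Exposure lasted 24 h; gain or loss of signal scored against DMSO.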

Assay [9] addresses Transcription factor E2F1 (Homo sapiens) (UniProt Q01094). The experiment in a line: ATG_E2F_CIS: Attagene CIS-FACTORIAL HepG2 Assay for human E2F Transcription Factor 1 (AID 2282935). As to conditions: HepG2 Attagene cis-reporter, E2F reporter RNA transcripts; actives raise or lower the signal. The procedure, abridged:
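Total RNA from 24 h-treated, reporter-transfected HepG2 cells undergoes DNase I treatment, oligo(dT) reverse transcription, PCR and 6-FAM primer extension before capillary electrophoresis.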

Assay [10] can be described thus: ATG_E_Box_CIS: Attagene CIS-FACTORIAL HepG2 Assay for human Enhancer Box (E-box) (AID 2282936). Particulars: HepG2 E-box cis-reporter transcription, actives raise or lower the signal. The method in brief:
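DMSO served as negative control and baseline for bidirectional fitting. Human hepatoma HepG2 cells, transiently transfected with cis-reporter constructs, were dosed 24 h; reporter mRNA read by RT-PCR and capillary electrophoresis.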

Assay [11] is described as follows: ATG_M_61_CIS: Attagene CIS-FACTORIAL HepG2 Assay for M61 Transcription Factor (Internal Marker) (AID 2282937). Particulars: HepG2 Attagene CIS-FACTORIAL M61 internal marker reporter; actives raise or lower the signal. The procedure, abridged:
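Readout is reporter mRNA by RT-PCR, fluorescent primer extension and capillary electrophoresis, with gain or loss fitted relative to DMSO. Transfected HepG2 cells carrying endogenous-TF-driven cis reporters were exposed to chemicals for 24 hours.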

Assay [12] is described as follows: ATG_EGR_CIS: Attagene CIS-FACTORIAL HepG2 Assay for human Early Growth Response 1 (EGR1) (AID 2282938). Particulars: HepG2 Attagene CIS-FACTORIAL EGR reporter mRNA; actives raise or lower the signal. The procedure, abridged:
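After 24 h compound exposure, RNA from reporter-transfected HepG2 cells was reverse-transcribed, PCR-amplified, fluorescently labelled and resolved by capillary electrophoresis. EGR1 reporter transcript changes, up or down, were fitted against DMSO, reflecting endogenous transcription-factor activity.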

The nature of assay [13]: ATG_M_19_CIS: Attagene CIS-FACTORIAL HepG2 Assay for M19 Transcription Factor (Internal Marker) (AID 2282939). As to conditions: HepG2 Attagene CIS-FACTORIAL M19 internal marker reporter; actives raise or lower the signal. The procedure, abridged:
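Internal marker readout, fitted in both directions against DMSO, from HepG2 cells carrying transfected cis-element reporter constructs; RT-PCR and capillary electrophoresis of reporter mRNA after 24 h exposure.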

A short description of assay [14]: ATG_ERE_CIS: Attagene CIS-FACTORIAL HepG2 Assay for Estrogen Response Element (ERE) (AID 2282940). As to conditions: HepG2 ERE cis-reporter, Attagene RNA transcript; actives raise or lower the signal. The procedure, abridged:
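After 24 h compound treatment, RNA from transfected HepG2 cells was reverse-transcribed, reporter cDNA PCR-amplified, FAM-labelled, HpaI-cut and resolved by capillary electrophoresis. ERE-driven cis reporter transcripts reflect endogenous factors; gain or loss scored against DMSO.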

Assay [15] is described as follows: ATG_Ets_CIS: Attagene CIS-FACTORIAL HepG2 Assay for human Erythroblast Transformation Specific (ETS) (AID 2282941). Particulars: HepG2 ETS cis-reporter transcription, actives raise or lower the signal. The method in brief:
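After transient cis-reporter transfection, HepG2 cells receive test chemical for 24 h. Reporter mRNA levels, measured by RT-PCR and capillary electrophoresis fluorescence, are analysed bidirectionally relative to the DMSO baseline.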

Assay [16] has as its target Hepatocyte nuclear factor 3-beta (Homo sapiens) (UniProt Q9Y261). The experiment in a line: ATG_FoxA2_CIS: Attagene CIS-FACTORIAL HepG2 Assay for human Forkhead box A2 (FOXA2) (AID 2282942). As to conditions: HepG2 cis-reporter transcription factor activity, 24 h; actives raise or lower the signal. The procedure, abridged:
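Endogenous transcription factor activity is captured via cis-element-driven reporter transcripts in transfected HepG2. Total RNA taken at 24 h post-dosing; labelled RT-PCR products resolved by capillary electrophoresis. Gain or loss fitted versus DMSO.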

A short description of assay [17]: ATG_FoxO_CIS: Attagene CIS-FACTORIAL HepG2 Assay for human Forkhead box O (FoxO) (AID 2282943). Particulars: HepG2 Attagene cis-reporter, FoxO element, mRNA; actives raise or lower the signal. The procedure, abridged:
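Endogenous transcription factor activity read from multiplexed cis-promoter reporter transcripts in transiently transfected HepG2, 24 h after dosing. Reporter RNA measured via RT-PCR plus capillary electrophoresis of FAM-labeled products; gain or loss relative to DMSO.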

Assay [18] in a line: ATG_GATA_CIS: Attagene CIS-FACTORIAL HepG2 Assay for human GATA Binding Protein (AID 2282944). Particulars: HepG2 GATA cis-element reporter, Attagene multiplex mRNA; actives raise or lower the signal. The method in brief:
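Reporter transcripts from a GATA cis-regulated unit, among multiplexed reporters in transfected HepG2 cells, were measured by RT-PCR with capillary electrophoresis after 24 h dosing. Induction or loss scored relative to DMSO.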

Assay [19] is described as follows: ATG_BRE_CIS: Attagene CIS-FACTORIAL HepG2 Assay for human Bone Morphogenetic Protein (BMP) Response Element (BRE) (AID 2282933). As to conditions: HepG2 BMP response element reporter, Attagene transcription factor profiling; actives raise or lower the signal. The procedure, abridged: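 Endogenous transcription factor activity read in transiently transfected HepG2 cells after 24 h chemical exposure. Bidirectional curve fitting against DMSO; readout is reporter transcript level by RT-PCR with capillary electrophoresis of labelled products.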

Records with an inconclusive call do not appear. Calls of active or inactive are those of the source. How the source made its calls, unless noted: active means hit-call score of the fitted dose curve at least 0.9, where 1 is the maximum; inactive means score below 0.9.

CCAAT/enhancer-binding protein beta (Homo sapiens), sequence (P17676 whole entry, looked up, the tested form may be a part): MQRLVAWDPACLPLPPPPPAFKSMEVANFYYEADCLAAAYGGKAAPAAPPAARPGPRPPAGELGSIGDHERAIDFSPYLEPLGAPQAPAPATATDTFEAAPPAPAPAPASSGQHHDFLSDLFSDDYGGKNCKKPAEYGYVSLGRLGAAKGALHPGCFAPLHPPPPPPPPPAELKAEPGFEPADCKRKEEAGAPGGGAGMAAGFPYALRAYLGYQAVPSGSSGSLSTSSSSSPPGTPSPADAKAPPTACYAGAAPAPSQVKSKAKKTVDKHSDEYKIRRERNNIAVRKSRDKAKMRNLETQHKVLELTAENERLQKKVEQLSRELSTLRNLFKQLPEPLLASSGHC
Aryl hydrocarbon receptor (Homo sapiens), sequence (P35869 whole entry, looked up): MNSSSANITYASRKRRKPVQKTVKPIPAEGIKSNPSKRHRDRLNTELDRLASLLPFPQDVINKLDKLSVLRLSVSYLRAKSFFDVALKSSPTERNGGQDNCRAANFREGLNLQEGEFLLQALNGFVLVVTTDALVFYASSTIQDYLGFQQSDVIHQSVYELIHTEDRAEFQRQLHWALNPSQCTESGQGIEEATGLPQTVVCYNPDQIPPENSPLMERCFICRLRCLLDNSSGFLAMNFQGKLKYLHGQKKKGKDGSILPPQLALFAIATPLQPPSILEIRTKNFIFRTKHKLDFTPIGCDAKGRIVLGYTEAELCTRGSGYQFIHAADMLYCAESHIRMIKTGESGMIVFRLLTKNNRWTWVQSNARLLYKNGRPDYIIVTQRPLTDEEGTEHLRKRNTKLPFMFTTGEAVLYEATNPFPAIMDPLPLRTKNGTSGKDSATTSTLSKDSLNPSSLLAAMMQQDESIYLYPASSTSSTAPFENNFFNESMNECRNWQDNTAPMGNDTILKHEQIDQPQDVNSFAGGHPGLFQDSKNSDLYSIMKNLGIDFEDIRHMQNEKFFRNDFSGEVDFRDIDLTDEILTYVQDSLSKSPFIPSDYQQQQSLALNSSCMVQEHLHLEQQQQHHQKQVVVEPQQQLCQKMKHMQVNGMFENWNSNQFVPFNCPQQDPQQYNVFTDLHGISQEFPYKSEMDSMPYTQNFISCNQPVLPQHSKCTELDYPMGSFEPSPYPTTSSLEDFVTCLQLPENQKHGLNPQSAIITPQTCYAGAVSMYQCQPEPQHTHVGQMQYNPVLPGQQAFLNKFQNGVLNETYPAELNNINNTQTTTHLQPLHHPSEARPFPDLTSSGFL
Retinoic acid receptor alpha (Homo sapiens), sequence (P10276 whole entry, looked up): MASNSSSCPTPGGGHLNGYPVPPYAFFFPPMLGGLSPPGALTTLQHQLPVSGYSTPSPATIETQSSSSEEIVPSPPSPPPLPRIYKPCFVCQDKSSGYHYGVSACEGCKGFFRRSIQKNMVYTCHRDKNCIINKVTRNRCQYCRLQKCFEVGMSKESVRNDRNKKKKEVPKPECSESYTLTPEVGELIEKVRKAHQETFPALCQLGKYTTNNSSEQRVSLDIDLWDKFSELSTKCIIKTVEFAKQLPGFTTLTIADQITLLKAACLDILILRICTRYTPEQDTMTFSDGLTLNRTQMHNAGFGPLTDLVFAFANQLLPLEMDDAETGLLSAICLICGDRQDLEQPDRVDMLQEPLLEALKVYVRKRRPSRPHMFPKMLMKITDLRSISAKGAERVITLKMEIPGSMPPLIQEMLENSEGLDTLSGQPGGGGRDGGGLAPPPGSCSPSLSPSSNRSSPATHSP
Hepatocyte nuclear factor 3-beta (Homo sapiens), sequence (Q9Y261 whole entry, looked up): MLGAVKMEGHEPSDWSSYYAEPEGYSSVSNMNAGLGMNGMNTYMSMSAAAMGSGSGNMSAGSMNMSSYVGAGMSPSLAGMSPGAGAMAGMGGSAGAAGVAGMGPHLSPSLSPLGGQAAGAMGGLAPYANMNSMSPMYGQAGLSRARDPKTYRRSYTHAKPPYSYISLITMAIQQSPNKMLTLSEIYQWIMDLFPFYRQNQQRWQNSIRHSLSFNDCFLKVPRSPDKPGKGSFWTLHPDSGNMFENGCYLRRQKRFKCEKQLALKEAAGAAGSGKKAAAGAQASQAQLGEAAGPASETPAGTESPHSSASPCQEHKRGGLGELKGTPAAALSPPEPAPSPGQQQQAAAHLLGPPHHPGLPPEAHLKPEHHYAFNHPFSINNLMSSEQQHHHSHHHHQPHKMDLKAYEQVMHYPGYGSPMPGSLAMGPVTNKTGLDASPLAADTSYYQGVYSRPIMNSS
Transcription factor E2F1 (Homo sapiens), sequence (Q01094 whole entry, looked up): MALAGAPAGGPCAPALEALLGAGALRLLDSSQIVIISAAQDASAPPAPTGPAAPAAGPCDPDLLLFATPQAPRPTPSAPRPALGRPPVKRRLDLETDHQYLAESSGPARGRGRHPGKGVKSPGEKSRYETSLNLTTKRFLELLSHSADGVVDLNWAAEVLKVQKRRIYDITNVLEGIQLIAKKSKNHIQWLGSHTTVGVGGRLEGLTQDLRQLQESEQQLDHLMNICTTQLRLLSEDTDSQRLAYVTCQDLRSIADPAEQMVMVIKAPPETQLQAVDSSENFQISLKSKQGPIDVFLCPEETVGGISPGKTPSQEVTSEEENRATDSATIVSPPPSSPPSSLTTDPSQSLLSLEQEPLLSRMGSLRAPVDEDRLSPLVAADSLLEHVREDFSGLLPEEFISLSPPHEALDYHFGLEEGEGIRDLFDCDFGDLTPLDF

Regarding `CC(C)(C)NC(=O)[C@H]1CC[C@H]2[C@@H]3CC[C@H]4NC(=O)C=C[C@]4(C)[C@H]3CC[C@]12C`, the molecule was classed as inactive in [1], in [2], in assay [3], in assay [4], in assay [5] and in assay [6]. Also, the molecule was classed as inactive in assay [7], in assay [8], in assay [9], in [10], in [11] and in [12]. The outcome in assay [13], in assay [14], in assay [15], in assay [16], in assay [17] and in assay [18] was inactive.
As for `CCCC(C)C(=O)OCC` (configuration not stated), the call in [1], in assay [2], in [3], in assay [4], in assay [5] and in assay [6] was inactive. Moreover, the molecule was called inactive in [7], in [19], in assay [8], in [9], in assay [10] and in [11]. Moreover, the call in assay [12], in assay [13], in assay [15], in assay [16], in [17] and in assay [18] was inactive.
As a reminder, the AC50 is the midpoint of the concentration-response curve, whichever way the signal moves. On to `CCC(C)C(=O)OC` (configuration not stated), for which the concentration at half-maximal activity (AC50) in [1] was 0.0271 µM (active). The outcome in assay [2], in assay [3], in assay [4], in assay [5], in [6] and in [7] was inactive. The call in assay [19], in assay [8], in assay [9], in assay [10], in assay [11] and in assay [12] was inactive. For the same molecule, the molecule was called inactive in assay [13], in assay [15], in assay [16] and in assay [18].
Regarding `COc1cc(O)c(C(=O)c2ccccc2)cc1S(=O)(=O)O`, the outcome in assay [1], in assay [2], in [3], in assay [4], in assay [5] and in assay [6] was inactive. Besides, the molecule was classed as inactive in assay [7], in [19], in assay [8], in assay [9], in assay [10] and in [11]. Also, the molecule was classed as inactive in [12], in [13], in assay [15], in assay [16], in assay [17] and in [18]. In assay [14], the AC50 was 56 µM (active).
